Results reported in the supplement of paper PMC11417369.
± gives the standard deviation of the averaged measurements. The full ranking holds about 25,000 sequences; the median of “ln(normalized median fluorescence intensity)” is about 10, and the highest 2% start at about 12. The sample as a whole holds a higher share of the highest values than the screen did.

tested on: PfAP2-G AP2 domain (GST-tagged); assay: gcPBM binding intensity (ln(normalized median fluorescence intensity)); higher = stronger DNA binding
Summary of the method: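 An Agilent 4 × 180k array carrying primer-extended double-stranded 36-bp intergenic genomic probes and negative controls received GST-tagged P. falciparum DNA-binding domains expressed in E. coli, about 25 μg on average, for 1 h. The binding buffer contained 1× PBS, 1% milk, 0.2 mg/ml BSA, 0.5% salmon testes DNA and 0.03% Triton X-100. Binding intensity is the top Masliner-normalised natural-log median intensity across replicate spots of either probe orientation, read after Alexa488 anti-GST antibody staining and a 488 nm scan.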

| Sequence | gcPBM binding intensity (ln) |
| --- | --- |
| AATTGTACGTAGGGGTATAAAAGCTTAAAAATGGGG [CACACA_negctrl_site1392] | 11.6 ± 0.91 |
| TTATTTTCAAAATGTTGTACACACAAAAAAAAAAAA [XGTACX_site3151] | 11.4 ± 0.93 |
| ATAAGCTCATGCAGGTGTACACAAAAAGAAAAAAAA [XGTACX_site2433] | 11.6 ± 0.81 |
| ATCTTATCATTTTAAAGTACATAATTAATTCTTTTT [XGTACX_site3999] | 11.2 ± 0.67 |
| TATTTTACACATTTACGTACATAAATATATATATAT [XGTACX_site8788] | 11.6 ± 0.95 |
| TTTTTTTTTTTAATATGTACGTAAAATAAGTTTAAA [XGTACX_site6495] | 11.4 ± 0.95 |
| ATATATATCGGACACACACACATGTTTTAAAACTAT [CACACA_site4218] | 10.9 ± 0.64 |
| TAATATTTTTTGTGTACACATATATATATATATATA [CACACA_site5504] | 11.7 ± 0.88 |
| AAATTATATATAAAATGTACATATGTAGGTAATTTT [XGTACX_site5047] | 10.9 ± 0.49 |
| TATATCTCTTTATTCACACATACGTTTTAAAATAAT [CACACA_site5542] | 10.2 ± 0.13 |
| ATTTTTGTACACTTCTTTTTTTTTTTTCTTTTATGT [CACACA_negctrl_site1323] | 11.4 ± 0.68 |
| CAAACCCACCAACACACACACACAAAAATGATTAAA [CACACA_site2432] | 10.2 ± 0.35 |
| TTTTATACATAAATGTGTACGTATATATAATGAATT [XGTACX_site2762] | 11.7 ± 1 |
| TATATTTTTATTGAACGTACAAAAAGTCGAAAACAG [XGTACX_site3967] | 11.4 ± 0.74 |
| TTTAAATTTTTATATTGTACTTTATTTATTTATTTA [XGTACX_site869] | 11.2 ± 0.85 |
| AAAATTAAAAAGAACACACAAATATATCTATAATAA [CACACA_site7660] | 9.81 ± 0.26 |
| CATATGTAGGGAACAATATAATATGCTTTGAATATG [GTGCAC_negctrl_site524] | 10.2 ± 0.14 |
| GAGATATAAAAGTGTACACATATTGTTATCCATATT [CACACA_site5441] | 11.8 ± 1 |
| AAAAAAATTAAATGGGGTACAATAAGGGTCAAATAT [XGTACX_site8669] | 11.6 ± 0.93 |
| TTATTAAAAATGTATTGTACAAATTTATTAGTAAAT [XGTACX_site4799] | 11 ± 0.52 |
| AAAAATATAATATAATGTACACAAAAAAAAAAAAAT [XGTACX_site4914] | 11.6 ± 0.91 |
| ATATAAAAATGTGTATGTACACACTTTATTTTTAAT [XGTACX_site5272] | 11.4 ± 0.74 |
| AACAATTAGAACTTTGCACACTTCTATATATTTTGT [CACACA_site674] | 9.91 ± 0.2 |

| Sequence | gcPBM binding intensity (ln) |
| --- | --- |
| TTTTTTTTTTTTACGTGTACATAAATGTTAAGTAAT [XGTACX_site3901] | 11.4 ± 0.91 |
| ATATAATTACATTGATGTACACGAAATGATTAACAT [XGTACX_site5183] | 11.7 ± 1.1 |
| TTCATTAATGTGTAATGTACTTGTAATATGGGATTA [XGTACX_site3903] | 11.1 ± 0.82 |
| TAAAATTTAAAAAGGTGTACACTATAAATTAAAATA [XGTACX_site2081] | 11.7 ± 0.95 |
| TATTTAATTTTTAAATGTACATATAAAATAATATAT [XGTACX_site2422] | 11.2 ± 0.89 |
| GTTCATAAAAATTTTTGTACCCATAAAATATTCCTC [XGTACX_site8611] | 11.2 ± 0.65 |
| AATATTTTGATGTGTACACATTAATACAGTTTTACA [CACACA_site5711] | 11.7 ± 0.91 |
| TATATATATATATATTGTACTTTATTTTATATATTC [XGTACX_site5697] | 11.2 ± 0.71 |
| TTACATGTACAAAAGTTGCACTTCATACACTTTTAT | 11.1 ± 0.61 |
| CTTTATATATTTTATTGTACTTAAAAAAAAAAAAAA [XGTACX_site2134] | 11.4 ± 1.1 |
| TAAATTTTTTTTTTTTGTACACAAAAATATAATATT [XGTACX_site8151] | 11.4 ± 0.98 |
| AATTTTATTTAATTTTTTTGGGAAATGATAAAATTT [CACACA_negctrl_site934] | 9.88 ± 0.2 |
| ATGTATATATATATATGTACATATTTTTTATATGTA [XGTACX_site441] | 11.2 ± 0.81 |
| TTTTAAAGTTGTGAGCTTCATTTTTATTTATATGTA [CACACA_negctrl_site1505] | 9.87 ± 0.057 |
| ATACATATATAATTATGTACGTATATTTTATATAAC [XGTACX_site4292] | 11.6 ± 0.91 |
| GGATGATTAAGGGGGACACACGTTTATATATTTATA [CACACA_site4342] | 11.7 ± 0.9 |
| TTTGTCATTTTATTATGTACTCAGCATATAGGGGGG [XGTACX_site505] | 11.7 ± 0.66 |
| AAAAAATGCGACATGTGTACACATATATATATATAT [XGTACX_site1679] | 11.8 ± 0.99 |
| CGCATGCAATGTTAATGTACATATATATATATATGT [XGTACX_site3316] | 11.7 ± 0.64 |
| TATTATAATTTTATATGTACACATATATAAATATAT [XGTACX_site4054] | 11.4 ± 1.1 |
| TATTGTATCCTTAATGCATGCACCAAATAAAAAAAG [TGCATGCA_site541] | 10.5 ± 0.54 |
| ATAAAATAAAAAAGTAGTACACACTTCACGATATTT [XGTACX_site8289] | 11.5 ± 0.84 |
| TTTAAAAATTAATTCTGTACACATTTTTATTATATT [XGTACX_site4212] | 11.5 ± 0.81 |

| Sequence | gcPBM binding intensity (ln) |
| --- | --- |
| ATATATACGTATGAATGTATATTTGTTTGATTTTTT [CACACA_negctrl_site835] | 9.88 ± 0.12 |
| GGGAAAGAACCATATACATGCATATTTACCGTTAAA [TGCATGCA_site519] | 10 ± 0.28 |
| ATTATATTTTTAAGTACACACATATAAATAAATATA [CACACA_site7682] | 11.4 ± 1 |
| GGATAAAATGCTACGAGTACATAAGCATTTTTCCCT [XGTACX_site7796] | 11.7 ± 1.2 |
| TTCAAAGGGAAATTAACACACACATATATATATATA [CACACA_site8777] | 10.2 ± 0.67 |
| TTTATTTATTTTTAACGTACGCACACATATAAATAT [XGTACX_site4042] | 11.4 ± 0.72 |
| GCACCAAAAAAAAGACGTACAGTTATATTAAAATAG [XGTACX_site8926] | 11.7 ± 1 |
| TATTTATACATACGTACACACAAATATTAAAATATA [CACACA_site7004] | 11.5 ± 0.96 |
| AAATAAGAAAAAGCGCGTACACATAACATTTTTATA [XGTACX_site8807] | 11.7 ± 0.93 |
| CAAATAAAAATAAGGAGTACAATTAAAAAAGGAAGG [XGTACX_site4366] | 11.6 ± 0.91 |
| TACAAATTTATATAAAGTACAAAAAATAATAAAAAT [XGTACX_site7355] | 11.1 ± 0.57 |
| AAAACAAACATTACACGTACAAAACAAGTTATAGAC [XGTACX_site6320] | 11.4 ± 0.74 |
| AAAAAAAAAAAAAGTACACACTTTTGCGTACATGTA [CACACA_site7449] | 12 ± 0.98 |
| TATACATTTTTATAAAGTACACAAAAATAAATATAA [XGTACX_site1647] | 11.5 ± 0.95 |
| AAAAAAAAAAAAATGTAATTTTTTAATTATTTATAT [GTGCAC_negctrl_site436] | 9.47 ± 0.11 |
| GTACAAAAAAAGTGTACACAAAGTAAGACTTTAATT [CACACA_site5068] | 11.7 ± 0.83 |
| TTTGCCCAAAAAGGTACACACCACAATGTACATAAA [CACACA_site4599] | 11.9 ± 1.1 |
| TGCAATATATCAAAGTGTACATGCAATAAAAAAAAA [XGTACX_site652] | 11.1 ± 0.71 |
| GAAAACAAAATGGTAACACACAAATGTAAATAGTAT [CACACA_site2113] | 10.14 ± 0.064 |
| AAAATTATTAAATATGTACACACGTACATTTTATAA [CACACA_site8750] | 11.6 ± 0.88 |
| TATTTTTTTTTTATATGTACATAATTTCAAATAAAT [XGTACX_site7747] | 11.4 ± 0.83 |
| CATTATGTTGTAAATACACACATACAGATACATACA [CACACA_site4565] | 10.3 ± 0.16 |
